The results in this text go back to PubChem BioAssay (NCI).

Compounds without any hit were thinned out: in the full panel of roughly 83,000, 20% have a hit.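 Each cell line was grown in a 96-well plate and treated with one concentration of compound for 48 hours. Values below 10 were considered active.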 Values without a mark were called inactive. The source made the active and inactive calls.

Among the test systems are HCT-15 colon; HT29 colon; SNB-75 CNS; SNB-19 CNS; U251 CNS; PC-3 prostate; SK-MEL-5 melanoma; UACC-62 melanoma; LOX IMVI melanoma; SK-MEL-28 melanoma; SK-MEL-2 melanoma; EKVX NSCLC; SN12C renal; UO-31 renal; TK-10 renal; ACHN renal; CAKI-1 renal; A498 renal; CCRF-CEM leukemia; MOLT-4 leukemia.
Assay in all cases: NCI-60 one-dose screen, 48 h (100 = growth as untreated, 0 = no growth, -100 = all killed)
Holding throughout (conditions): 10 µM unless noted

As for `CN1CCN(c2cc(F)c(NC3=C(Cl)C(=O)c4ncccc4C3=O)c(F)c2)CC1`, the growth in the assay on HCT-15 colon was -8.53% (active); in the assay on HT29 colon, 11.2%; in the assay with SNB-75 CNS, 38%; in the assay with SNB-19 CNS, 96.3%; in the assay on U251 CNS, -9.88% (active); in the assay with PC-3 prostate, 11.8%. The growth in the assay with SK-MEL-5 melanoma was -91.7% (active); with UACC-62 melanoma, -45.6% (active); with LOX IMVI melanoma, -70.3% (active); in the assay with SK-MEL-28 melanoma, -55.1% (active); in the assay with SK-MEL-2 melanoma, -49.6% (active); in the assay on EKVX NSCLC it was -82.7% (active). Besides, the growth was -97.5% (active) in the assay on SN12C renal; -100% (active) with UO-31 renal; 8.46% (active) in the assay on TK-10 renal; -93.1% (active) in the assay with ACHN renal; -85.6% (active) in the assay on CAKI-1 renal; 80.1% in the assay with A498 renal. For the same compound, the results for the growth in the assay with CCRF-CEM leukemia and in the assay with MOLT-4 leukemia were -18.2% (active) and -22.7% (active), respectively.

As for `Fc1ccc(C2CC(c3cccc(Nc4ccncc4)c3)=NN2c2ccccc2)cc1` (stereo not given), the growth in the assay on HCT-15 colon was 2.73% (active); in the assay on HT29 colon it was 0.645% (active); with SNB-75 CNS it was 68.2%; in the assay with SNB-19 CNS, 79%; with U251 CNS, 18.9%; with PC-3 prostate it was 40.6%. Moreover, the growth was 76.4% with SK-MEL-5 melanoma; 88.8% in the assay on UACC-62 melanoma; 29.8% in the assay on LOX IMVI melanoma; -57% (active) in the assay on SK-MEL-28 melanoma; 90.2% in the assay on SK-MEL-2 melanoma; 90.1% with EKVX NSCLC. Moreover, the growth was 75.8% in the assay with SN12C renal; 62.8% in the assay with UO-31 renal; 80.3% with TK-10 renal; 75.3% with ACHN renal; 48.1% with CAKI-1 renal; 85.2% in the assay with A498 renal. Moreover, the growth in the assay on CCRF-CEM leukemia is 32.4%; with MOLT-4 leukemia, 5.35% (active).

Regarding `COc1ccc(C(O)c2cc3c(N)c(C(=O)Nc4cccc(OC)c4)sc3nc2C)cc1` (stereo not given), the growth with HCT-15 colon is 15.6%; with HT29 colon it was 2.47% (active); in the assay on SNB-75 CNS, -2.98% (active); in the assay with SNB-19 CNS, 36.1%; in the assay with U251 CNS it was 9.2% (active); with PC-3 prostate, 16.2%. Further, the growth is -35.4% (active) in the assay with SK-MEL-5 melanoma; 23.6% with UACC-62 melanoma; 30.8% with LOX IMVI melanoma; 59% in the assay on SK-MEL-28 melanoma; 22.6% in the assay on SK-MEL-2 melanoma; 33.8% in the assay with EKVX NSCLC. Also, the growth is 23.6% in the assay with SN12C renal; 25% with UO-31 renal; 39.9% with TK-10 renal; 27% in the assay on ACHN renal; 24.4% with CAKI-1 renal; -17% (active) in the assay on A498 renal. The results for the growth in the assay with CCRF-CEM leukemia and in the assay on MOLT-4 leukemia were 7.53% (active) and 16.3%, respectively.

As for `OC1(c2ccc(Cl)c(C(F)(F)F)c2)CCN(CCCC(c2ccc(F)cc2)c2ccc(F)cc2)CC1`, the growth in the assay with HCT-15 colon was -78.5% (active); with HT29 colon, -88.1% (active); in the assay on SNB-75 CNS, -66.3% (active); in the assay with SNB-19 CNS, 12.1%; with U251 CNS, -93.1% (active); with PC-3 prostate, -65.5% (active). Besides, the growth is -93.5% (active) with SK-MEL-5 melanoma; -92.6% (active) with UACC-62 melanoma; -96.1% (active) in the assay on LOX IMVI melanoma; -94.4% (active) in the assay on SK-MEL-28 melanoma; -77.2% (active) in the assay with SK-MEL-2 melanoma; -9.88% (active) with EKVX NSCLC. For the same compound, the growth in the assay on SN12C renal is -91.3% (active); in the assay on UO-31 renal it was -65.7% (active); in the assay on TK-10 renal it was -50.7% (active); in the assay with ACHN renal, -86.8% (active); in the assay on CAKI-1 renal, -68.7% (active); in the assay with A498 renal, -92.5% (active). Further, the growth in the assay with CCRF-CEM leukemia was -39% (active); in the assay with MOLT-4 leukemia, -25.8% (active).

In the case of `O=C1c2ccccc2C(=O)c2c(NCCN=Cc3ccccc3O)cccc21`, the growth in the assay on HCT-15 colon is 40.7%; in the assay on HT29 colon, 32.4%; in the assay with SNB-75 CNS it was 68.4%; in the assay on SNB-19 CNS, 65.3%; in the assay with U251 CNS, 60.5%; in the assay on PC-3 prostate, 66.7%. In addition, the growth in the assay with SK-MEL-5 melanoma is 61.9%; with UACC-62 melanoma, 62.8%; with LOX IMVI melanoma, 21.3%; in the assay on SK-MEL-28 melanoma it was 91.7%; in the assay on SK-MEL-2 melanoma, 108%; with EKVX NSCLC, 56%. For the same compound, the growth in the assay with SN12C renal was 50.3%; in the assay with UO-31 renal, 39.3%; with TK-10 renal, 68.5%; in the assay with ACHN renal it was 30.9%; in the assay with CAKI-1 renal, -10.3% (active); with A498 renal, 35.1%. The figures for the growth in the assay on CCRF-CEM leukemia and with MOLT-4 leukemia were 59% and -16.4% (active), respectively.

For `COc1ccc(C(=O)c2cc3c(N)c(C(=O)Nc4ccc(Cl)cc4)sc3nc2C)cc1`, the growth was 55.9% with HCT-15 colon; 54.2% in the assay with HT29 colon; 4.28% (active) in the assay with SNB-75 CNS; 67% in the assay on SNB-19 CNS; 61.7% with U251 CNS; 78.7% in the assay with PC-3 prostate. The growth is 85.2% with SK-MEL-5 melanoma; 78.6% in the assay on UACC-62 melanoma; 82.6% in the assay with LOX IMVI melanoma; 82.6% in the assay on SK-MEL-28 melanoma; 68.5% in the assay on SK-MEL-2 melanoma; 86.1% with EKVX NSCLC. Moreover, the growth in the assay with SN12C renal is 89.9%; in the assay on UO-31 renal, 79%; with TK-10 renal, 82%; with ACHN renal it was 74.7%; in the assay with CAKI-1 renal, 66.3%; in the assay with A498 renal, 59.9%. In addition, the growth in the assay with CCRF-CEM leukemia is 73.9%; with MOLT-4 leukemia it was 82.6%.

Turning to `Nc1ncc(C#Cc2cncc(NC(=O)c3cccc(C(F)(F)F)c3)c2)c2cccnc12`, the growth with HCT-15 colon was 56.6%; with HT29 colon, 27.4%; with SNB-75 CNS, 60.7%; in the assay with SNB-19 CNS, 94.9%; in the assay on U251 CNS, 53.5%; with PC-3 prostate, 49.9%. Also, the growth with SK-MEL-5 melanoma is 34%; in the assay with UACC-62 melanoma it was 55.7%; in the assay on LOX IMVI melanoma, 5.77% (active); with SK-MEL-28 melanoma, 33.6%; in the assay with SK-MEL-2 melanoma, 5.81% (active); in the assay with EKVX NSCLC it was 81.6%. Moreover, the growth in the assay on SN12C renal is 50.4%; in the assay on UO-31 renal, 33.7%; in the assay with TK-10 renal, 84.8%; in the assay on ACHN renal, 55.1%; with CAKI-1 renal, 68.6%; with A498 renal it was 62.8%. Further, the growth in the assay on CCRF-CEM leukemia is 48.5%; in the assay with MOLT-4 leukemia, 36.8%.

On to `CNC(=O)c1c(NC(=O)c2ccc(C(C)C)cc2)sc2c(CN(C)C)c(O)ccc12`, for which the growth is 14.2% in the assay with HCT-15 colon; 87.1% in the assay on HT29 colon; 98.1% with SNB-75 CNS; 103% in the assay with SNB-19 CNS; 81.7% in the assay on U251 CNS; 79.4% in the assay on PC-3 prostate. Further, the growth with SK-MEL-5 melanoma was 96%; with UACC-62 melanoma it was 99.9%; in the assay with LOX IMVI melanoma it was 57.3%; in the assay on SK-MEL-28 melanoma, 94.5%; in the assay with SK-MEL-2 melanoma, 90.2%; with EKVX NSCLC, 90.2%. Also, the growth is 99.4% in the assay on SN12C renal; 64.5% in the assay on UO-31 renal; 86.8% in the assay on TK-10 renal; 66.6% with ACHN renal; 85.1% in the assay with CAKI-1 renal; 58.9% in the assay with A498 renal. Moreover, the growth was 56.7% in the assay on CCRF-CEM leukemia and 72.4% with MOLT-4 leukemia.
